# Laboratory results published in PubChem BioAssay AID2634 (National Center for Advancing Translational Sciences (NCATS), 2010).
# Results filed as inconclusive are left out. The source made the active and inactive calls.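 How the source made its calls: active means compounds whose potency, the dose giving half inhibition, is below 20 µM; inconclusive means compounds meeting neither the active nor the inactive rule; inactive means potency over 20 µM or below 50% inhibition when unfitted.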
# Molecular target: Integrin alpha-IIb (Homo sapiens) (UniProt P08514)
# Test: Platelet Adhesion Secondary Assay for Inhibitors of Platelet Integrin alphallb-beta3
# Settings: human platelet adhesion to fibrinogen, calcein fluorescence; at 30 µM, stronger effect = higher value unless noted
# Text: NIH Molecular Libraries Probe Production Network [MLPCN] NIH Chemical Genomics Center [NCGC] MLPCN Grant: 1 R03 MH083257-01 Assay Provider: Barry Coller, Rockefeller University NCGC Assay Overview: The alphaIIbbeta3 receptor plays a vital role in hemostasis and thrombosis, where receptor deficiency causes the hemorrhagic disorder, Glanzmann thrombasthenia, and uncontrolled receptor activation causes thrombosis and blood vessel occlusion. Small molecule inhibitors of alphaIIbbeta3, tirofiban and eptifibatide, have undesirable side effects thought to arise from conformational changes in alphaIIbbeta3. These changes transiently activate the receptor to cause spontaneous platelet aggregation and thrombus formation. […] This secondary assay measures the binding of human plates to fibrinogen, an extracellular matrix protein (Blue et al., 2008). Platelets were loaded with a fluorescent dye, calcein, and added to fibrinogen-coated plates. Following incubation, unbound platelets were removed by washing and bound platelets were detected by measuring fluorescence intensity. Inhibitors of alphaIIbbeta3 block platelet binding to fibrinogen and result in a decrease in fluorescence intensity.
# NCGC Assay Protocol Summary: Human fibrinogen (50 ug/mL) in Tris/saline (100 mM NaCl, 50 mM Tris/HCl, pH 7.4; American Diagnostica, Stamford, CT) was added to black, clear-bottom, untreated polystyrene, nonsterile 384-well microtiter plate wells (Corning no. 3711; Acton, MA) using a peristaltic microplate dispenser (WellMate; Matrix, Hudson, NH). After incubating at 22 C for 1 hour, plates were washed 4 times with Tris/saline using an automated plate washer (ELX405; Bio-Tek, Winooski, VT), and wells were then blocked with HBMT (138 mM NaCl, 12 mM NaHCO3, 10 mM HEPES, 2.7 mM KCl, 0.4 mM NaH2PO4, 0.1% glucose, 0.35% BSA, pH 7.4) for at least 1 hour. After 2 additional washes, 15 uL HBMT was allowed to remain in each well. Compounds were added to the wells with a liquid handling robot (MiniTrak V; PerkinElmer, Wellesley, MA) using a pin tool (VP Scientific, San Diego, CA) that added 0.1 uL compound in DMSO. Fifteen microliters 5E11/L calcein-labeled platelets were then added (2.5E11/L final concentration). After 1 hour of adhesion, wells were washed 4 times with HBMT-CaCl2/MgCl2 and the plates were read by an Envision (Perkin Elmer) to detect calcein fluorescence (490 nm excitation and 515 nm emission). Positive controls consisted of wells containing platelets without compounds. Negative controls were wells containing platelets and known inhibitors of alphaIIbbeta3, including mAbs 7E3 and 10E5, and EDTA. Reference Blue R, Murcia M, Karan C, Jirouskova M, and Coller BS. Application of high-throughput screening to identify a novel alphaIIb-specific small- molecule inhibitor of alphaIIbbeta3-mediated platelet interaction with fibrinogen. Blood. 2008, 111(3):1248-56
# Sequence of Integrin alpha-IIb (Homo sapiens) (P08514 whole entry, looked up): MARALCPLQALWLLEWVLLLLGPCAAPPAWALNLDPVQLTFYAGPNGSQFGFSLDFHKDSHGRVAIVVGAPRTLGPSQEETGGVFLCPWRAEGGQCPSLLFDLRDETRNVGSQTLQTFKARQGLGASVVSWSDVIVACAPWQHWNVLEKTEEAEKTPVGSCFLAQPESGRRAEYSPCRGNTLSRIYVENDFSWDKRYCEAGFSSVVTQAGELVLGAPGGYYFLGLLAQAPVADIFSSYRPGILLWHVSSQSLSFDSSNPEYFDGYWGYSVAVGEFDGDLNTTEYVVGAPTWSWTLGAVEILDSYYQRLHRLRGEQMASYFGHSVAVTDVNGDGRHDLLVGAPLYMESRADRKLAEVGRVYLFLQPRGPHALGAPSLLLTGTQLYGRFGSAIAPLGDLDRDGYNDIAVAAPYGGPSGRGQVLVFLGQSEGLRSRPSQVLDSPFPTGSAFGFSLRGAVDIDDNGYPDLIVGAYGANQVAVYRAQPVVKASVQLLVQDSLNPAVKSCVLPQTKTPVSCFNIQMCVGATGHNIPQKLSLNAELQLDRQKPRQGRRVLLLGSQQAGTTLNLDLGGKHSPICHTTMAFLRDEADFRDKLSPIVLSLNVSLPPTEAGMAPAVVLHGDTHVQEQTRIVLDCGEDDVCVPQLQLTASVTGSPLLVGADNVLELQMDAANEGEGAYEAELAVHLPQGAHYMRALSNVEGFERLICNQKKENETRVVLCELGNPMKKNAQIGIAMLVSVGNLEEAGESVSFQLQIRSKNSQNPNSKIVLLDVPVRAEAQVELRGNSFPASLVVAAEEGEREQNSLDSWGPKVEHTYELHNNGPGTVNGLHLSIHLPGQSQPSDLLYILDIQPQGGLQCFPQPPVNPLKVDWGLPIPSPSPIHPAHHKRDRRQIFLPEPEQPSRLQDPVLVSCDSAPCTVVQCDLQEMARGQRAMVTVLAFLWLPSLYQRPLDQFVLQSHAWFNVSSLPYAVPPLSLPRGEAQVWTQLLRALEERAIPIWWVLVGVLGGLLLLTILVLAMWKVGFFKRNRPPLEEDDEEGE
Structure (SMILES),inhibition,outcome
CCc1nn2c(=O)c(F)c(N3CCNCC3)nc2s1,"41% [inhibition, at 100 µM, stronger effect = higher value]",inactive
CCc1nn2c(=O)cc(N3CCN(C)CC3)nc2s1,23% (inactive),–
CCc1nn2c(=O)cc(N3CCNCC3)nc2s1,35% (inactive),–
Cc1nn2c(=O)cc(N3CCNCC3)nc2s1,20% (inactive),–
CCc1nn2c(=O)c(C)c(N3CCNCC3)nc2s1,"55% [inhibition, at 100 µM, stronger effect = higher value]",inactive
